± gives the standard deviation of the averaged measurements.
Legend:
Settings in all cases: concentration: 10 µM; 24 h
HCC1569 [1] = test: cell number relative to DMSO (% of DMSO); higher = more cells (less growth inhibition / toxicity)
In short: (§1)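 In 384-well plates holding 800 HCC1569 or TDF cells per well in RPMI with 10% FBS, compounds were tested at 10 µM for 24 h at 37 °C in triplicate. Fixation used 3.7% formaldehyde. Staining used a rabbit anti-H1.0 antibody with an AlexaFluor 647 secondary, plus DAPI. Each value, H1.0 nuclear intensity or cell number, is a median of replicates shown as percent of the plate control, and HCC1569 values were smoothed for positional effects.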

TDF [2] = test: as above
In short: as §1

TDF [3] = test: H1.0 immunofluorescence intensity relative to DMSO (% of DMSO); higher = stronger H1.0 induction, active = 120 or more
In short: as §1

HCC1569 [4] = test: H1.0 immunofluorescence intensity relative to DMSO (% of DMSO); higher = stronger H1.0 induction, active = 140 or more
In short: as §1
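Wherever H1.0 immunofluorescence intensity relative to DMSO is given: TDF is a line of transformed human dermal fibroblasts of mesenchymal origin.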
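Wherever cell number relative to DMSO is given: TDF denotes transformed human dermal fibroblasts of mesenchymal origin.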

Structure (SMILES) | cell number (HCC1569 [1]) | cell number (TDF [2]) | H1.0 immunofluorescence intensity (TDF [3]) | H1.0 immunofluorescence intensity (HCC1569 [4])
Cl.NCCNC(=O)c1ncsc1-c1cccc(F)c1 [Ro 41-1049 hydrochloride] | 97.5 | 90.9 | 97.4 (inactive) | 104 (inactive)
NC(=O)C1=CN(C2OC(COP(=O)([O-])OP(=O)([O-])OCC3OC(n4cnc5c(N)ncnc54)C(OP(=O)([O-])[O-])C3O)C(O)C2O)C=CC1.[Na+].[Na+].[Na+].[Na+] (configuration not stated) [NADPH tetrasodium] | 103 | 102 | 96.9 (inactive) | 99.1 (inactive)
CC12CCC3c4ccc(O)cc4CCC3C1CCC2=O (configuration not stated) [Estrone] | 102 ± 4.7 | 99.9 ± 9.3 | 96.7 (inactive) | 101 (inactive)
NC(N)=NCCC[C@H](N)C(=O)O [L-Arginine] | 102 | 107 | 93.7 (inactive) | 98.6 (inactive)
O=C1CC(c2ccc(O)cc2)Oc2cc(O)cc(O)c21 (configuration not stated) [Naringenin] | 99.9 | 110 | 90.6 (inactive) | 85.4 (inactive)
CCCCCCCCCCCCCCCCCCc1ccc(C(=O)/C=C/C(=O)O)cc1 [(2E)-4-(4-octadecylphenyl)-4-oxo-2-butenoic acid] | 100 | 105 | 97.6 (inactive) | 107 (inactive)
CCCCCC(O)C=CC1C(O)CC(O)C1CC(=O)CCC(=O)O (configuration not stated) [2,3-Dinor-6-keto-prostaglandin F1a] | 103 | 114 | 88.8 (inactive) | 101 (inactive)
CC(ONC(=O)c1cc(C(F)(F)F)cc(C(F)(F)F)c1)C(=O)Nc1ccc(Cl)cc1 (configuration not stated) | 85.2 | 93.3 | 103 (inactive) | 144 (active)
N#Cc1ccc(N2N=C3c4ccc(C(=O)O)cc4CCC3C2C2CCCC2)cc1Cl (configuration not stated) | 101 | 110 | 85.4 (inactive) | 101 (inactive)
O=C(Nc1ccc(Cl)cc1)C1CCCN(C(=O)c2cccc(-c3ccco3)c2)C1 (configuration not stated) | 86.8 | 98.7 | 95.1 (inactive) | 116 (inactive)
NCC1OC(OC2C(N)CC(N)C(OC3OC(CO)C(O)C(N)C3O)C2O)C(O)C(O)C1O.O=S(=O)(O)O (configuration not stated) [Kanamycin sulfate] | 99.5 | 106 | 99.3 (inactive) | 90.1 (inactive)
C[n+]1ccccc1CC(=O)c1ccc(Br)cc1.[I-] [2-[2-(4-bromophenyl)-2-oxoethyl]-1-methylpyridinium iodide] | 98.7 | 87.6 | 96.4 (inactive) | 97.5 (inactive)
O=C(O)CCC(C(=O)O)N1C(=O)c2ccccc2C1=O [L-Glutamic acid, N-phthaloyl-] | 101 | 110 | 91.4 (inactive) | 105 (inactive)
Cl.O=c1cc(N2CCOCC2)oc2c(-c3ccccc3)cccc12 [LY-294,002 hydrochloride] | 82 | 90.9 | 82.5 (inactive) | 131 (inactive)
COc1ncnc(NS(=O)(=O)c2ccc(N)cc2)c1OC [Sulfadoxine] | 104 | 97.4 | 91.9 (inactive) | 89.2 (inactive)
CC(CN1c2ccccc2Sc2ccccc21)N(C)C.Cl (configuration not stated) [Promethazine.HCl] | 104 | 101 | 96.1 (inactive) | 121 (inactive)
Clc1ccc2c(c1)C(N1CCNCC1)=Nc1ccccc1O2 [Amoxapine] | 99.54 ± 0.74 | 99.9 ± 2.6 | 99.7 (inactive) | 108 (inactive)
CCCCCCCCCCCCCCCCCC(=O)OC(CC(=O)O)C[N+](C)(C)C.[Cl-] (racemic) [DL-Stearoylcarnitine chloride] | 101 | 84.3 | 136 (active) | 114 (inactive)
COc1cc2ncn(-c3cc(OCc4ccccc4S(C)(=O)=O)c(C#N)s3)c2cc1OC [IKK-3 Inhibitor IX] | 85.9 | 109 | 84.2 (inactive) | 127 (inactive)
CCCC(=O)O[C@]1(C(=O)CO)CC[C@H]2[C@@H]3CCC4=CC(=O)CC[C@]4(C)[C@H]3[C@@H](O)C[C@@]21C [(11beta)-11,21-dihydroxy-3,20-dioxopregn-4-en-17-yl butyrate] | 97.4 | 106 | 84.9 (inactive) | 102 (inactive)
COc1ccc2c(c1)c(CC(=O)O)c(C)n2C(=O)c1ccc(Cl)cc1 [Indomethacin] | 101 ± 1.8 | 106 ± 20 | 91.3 (inactive) | 102 (inactive)
Cl.Nc1cc(Nc2ccc(S(N)(=O)=O)cc2)ncn1 | 100 | 93.3 | 98.4 (inactive) | 102 (inactive)
CC(C)CNCc1ccc(-c2ccccc2S(=O)(=O)N2CCCC2)cc1.Cl | 96 | 99.2 | 88.9 (inactive) | 100 (inactive)
O=C(C1CCCCC1)N1CC(=O)N2CCc3ccccc3C2C1 (configuration not stated) [Praziquantel] | 101 ± 4.6 | 103 ± 5.6 | 94.8 (inactive) | 106 (inactive)

Structure (SMILES) | cell number (HCC1569 [1]) | cell number (TDF [2]) | H1.0 immunofluorescence intensity (TDF [3]) | H1.0 immunofluorescence intensity (HCC1569 [4])
Cl.NC(N)=NC(=O)c1nc(Cl)c(N)nc1N [Amiloride hydrochloride] | 99.3 | 100 | 97.6 (inactive) | 96.9 (inactive)
COc1ccc2c(c1)c(C1=C(c3c[nH]c4ccccc34)C(=O)NC1=O)cn2CCCN(C)C | 83.9 | 99.3 | 98.6 (inactive) | 174 (active)
O=C(Nc1ccc([N+](=O)[O-])cc1Cl)c1cc(Cl)ccc1O [Niclosamide] | 70 | 78.1 | 104 (inactive) | 120 (inactive)
CC(=O)C1CCC2C3CC=C4CC(OS(=O)(=O)[O-])CCC4(C)C3CCC12C.[Na+] (configuration not stated) [Pregnenolone sulfate sodium] | 105 | 110 | 95.8 (inactive) | 97.8 (inactive)
Cl.O=S(=O)(c1cccc2cnccc12)N1CCCNCC1 | 100 | 93.8 | 92.4 (inactive) | 92.7 (inactive)
CN1CCC(=C2c3ccccc3C=Cc3ccccc32)CC1.Cl [Cyproheptadine hydrochloride] | 98 | 97.3 | 111 (inactive) | 120 (inactive)
OCCN(CCO)c1nc(N2CCCCC2)c2nc(N(CCO)CCO)nc(N3CCCCC3)c2n1 [Dipyridamole] | 94.2 ± 1.5 | 104 ± 7.8 | 85.7 (inactive) | 98.9 (inactive)
CC(=O)OC1C(C)OC(Oc2c(-c3ccc(O)cc3)oc3cc(O)cc(O)c3c2=O)C(O)C1OC(C)=O (configuration not stated) [RSK Inhibitor, SL0101] | 97.7 | 92.8 | 102 (inactive) | 107 (inactive)
CCN(CC)CCOC(=O)c1cc(Cl)c(N)cc1OC.Cl [SDZ-205,557 hydrochloride] | 105 | 98.8 | 85.4 (inactive) | 86.8 (inactive)
CCCCCCCCC#CCC#CCC#CCCCC(=O)O [5,8,11-Eicosatriynoic acid] | 97.5 ± 3.3 | 97.3 ± 8 | 107 (inactive) | 98.5 (inactive)
CC1OC(OC2C(Oc3cc(O)c4c(=O)c(O)c(-c5ccc(O)cc5)oc4c3)OC(CO)C(O)C2O)C(O)C(O)C1O (configuration not stated) [Kaempferol-7-neohesperidoside] | 98.8 | 99.4 | 95.8 (inactive) | 87.9 (inactive)
C#C[C@@]1(OC(C)=O)CC[C@H]2[C@@H]3CCC4=CC(=O)CC[C@@H]4[C@H]3CC[C@@]21C [(17beta)-17-ethynyl-3-oxoestr-4-en-17-yl acetate] | 90.4 | 96.8 | 95.5 (inactive) | 121 (inactive)
CC12CCC3c4ccc(O)cc4CCC3C1CC(O)C2O (configuration not stated) [Estriol] | 98.5 | 97.8 | 101 (inactive) | 113 (inactive)
N[C@@H](CC(=O)O)C(=O)O [L-Aspartic acid] | 104 | 108 | 88.5 (inactive) | 93.2 (inactive)
O=C1Cc2c([nH]c3ccc(Br)cc23)-c2ccccc2N1 [Kenpaullone] | 76.3 ± 6.3 | 93.1 ± 3.2 | 91.6 (inactive) | 101 (inactive)
C=CC(=O)Nc1cc2c(Nc3ccc(F)c(Cl)c3)ncnc2cc1OCCCN1CCOCC1.Cl.Cl [Canertinib] | 75.8 | 87.4 | 108 (inactive) | 125 (inactive)
COc1cc2ncnc(Nc3cccc(Cl)c3)c2cc1OC [Tyrphostin AG 1478] | 92.8 | 94.6 | 96.2 (inactive) | 119 (inactive)
CN(C)CCC=C1c2ccccc2C=Cc2ccccc21.Cl [Cyclobenzaprine hydrochloride] | 99.3 | 103 | 109 (inactive) | 110 (inactive)
CCC1C(=O)OCC1Cc1cncn1C.Cl (single isomer, unassigned; (+)) [(+)-Pilocarpine hydrochloride] | 97.7 | 93.1 | 102 (inactive) | 101 (inactive)
C=CCCCCCCCCCC(=O)O [11-Dodecenoic acid] | 97.4 | 98.7 | 102 (inactive) | 103 (inactive)
Cl.Nc1nc2ccc(OC(F)(F)F)cc2s1 [Riluzole.HCl] | 101 | 89.9 | 96.2 (inactive) | 94.8 (inactive)
O=C(C=Cc1ccc(O)cc1)c1ccc(O)cc1O [Isoliquiritigenin] | 96.3 | 99.6 | 89.2 (inactive) | 100 (inactive)
Cn1c(=O)c2c(ncn2C)n(C)c1=O [Caffeine] | 102 ± 2.6 | 102 ± 7.9 | 96.1 (inactive) | 91.3 (inactive)
NC(N)=NC(CCC(=O)O)C(=O)O (stereo not drawn) [alpha-Guanidinoglutaric acid] | 104 | 108 | 92.6 (inactive) | 86.2 (inactive)

From the supplement of paper PMC7156485
